PNC inhibitor – inhibitors of perinucleolar compartment assembly | PC3M PTB-GFP, PNC prevalence imaging, 16 h; active compounds read low | activity change (PNC), negative = inhibition, % at 10 µM | 140,000 tested, 3.1% active;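 active = readout at or below -70, meaning at least 70% loss of cells showing the perinucleolar compartment, a nuclear body marking cancer cells; inconclusive = readout between -30 and a set limit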;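 also: plate controls were DMSO wells for no effect and camptothecin positive control wells for full effect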
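PC3M cells stably expressing PTB-GFP, 750–1000 cells/well, treated 16 h at 37 °C with compound (23 nl of library stock), in duplicate. After paraformaldehyde fixation and Hoechst stain, imaged at 20x; PNC prevalence scored by image analysis.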
HPGD inh – inhibitors of human 15-hydroxyprostaglandin dehydrogenase (HPGD) | P15428 | purified HPGD, NADH fluorescence kinetic, PGE2 substrate | Potency, µM, for the others: top-dose activity change, negative = inhibition, hits mostly inhibitors | 150,000 tested, 4.3% active | AID 894; also: potency is read from the fitted curve at half-maximal effect
Target sequence (P15428 whole entry, looked up): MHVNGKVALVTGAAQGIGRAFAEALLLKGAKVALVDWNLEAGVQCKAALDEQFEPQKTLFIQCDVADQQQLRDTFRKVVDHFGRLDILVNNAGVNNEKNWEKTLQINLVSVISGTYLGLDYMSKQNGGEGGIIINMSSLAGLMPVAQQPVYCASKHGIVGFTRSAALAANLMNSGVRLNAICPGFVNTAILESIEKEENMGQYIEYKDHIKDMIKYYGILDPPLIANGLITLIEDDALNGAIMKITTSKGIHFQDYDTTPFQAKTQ
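NADH formation kinetics: reaction with 30 uM PGE2 and 1 mM NAD+ (final), 20 nM enzyme, Tris-HCl pH 8 with Tween 20, after 15 min compound preincubation at room temperature. Fluorescence change, last versus first of five reads.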
ALDH1A1 inh – ALDH1A1 (human) enzyme inhibition. P00352. Purified ALDH1A1, NADH fluorescence, propionaldehyde substrate. Potency, µM (doses to about 75.3 µM), for inactives: top-dose activity, negative = inhibition, hits mostly inhibitors. 220,000 tested, 7.3% active. AID 1030;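 also: potency is read from the fitted curve at half-maximal effect; plate controls were no enzyme wells and a reference inhibitor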
KDM4E inh – JMJD2E (human) inhibition; JMJD2E catalytic domain, FDH-coupled NADH fluorescence (FDH is formaldehyde dehydrogenase); Potency, µM (top dose mostly 57.1 µM), for the others: at the top dose activity change, negative = inhibition, most hits filed as inhibitors; 230,000 tested, 1.6% active;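 also: potency is read from the fitted curve at half-maximal effect; 0% = wells with enzyme and -100% = buffer wells without enzyme; nearly all actives have a fitted effect of over 50% in size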
Target sequence (B2RXH2 1-337 limits assumed): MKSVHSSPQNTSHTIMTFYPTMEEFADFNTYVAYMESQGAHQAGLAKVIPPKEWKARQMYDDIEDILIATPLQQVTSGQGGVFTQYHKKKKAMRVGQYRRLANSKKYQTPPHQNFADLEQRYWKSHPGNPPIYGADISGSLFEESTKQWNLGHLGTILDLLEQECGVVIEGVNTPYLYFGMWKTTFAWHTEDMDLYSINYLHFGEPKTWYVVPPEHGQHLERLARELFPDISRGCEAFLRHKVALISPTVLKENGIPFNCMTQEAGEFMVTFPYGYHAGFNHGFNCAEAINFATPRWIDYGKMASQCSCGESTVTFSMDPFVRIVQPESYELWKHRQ
Starred values were filed as active, the others as inactive; i = inactive; ? = inconclusive; · = no result shown; ! = not active in a repeat; [ ] = dose if it differs, or a comment. Compounds with a hit are over-represented: about 11% of the library has one in this group of screens. Unless noted, calls follow the shape of the dose curve; as a rule, active = well fitted inhibition curve with a large enough effect (not every such curve was filed as active); inconclusive = small, poorly fitted or top-dose-only effect, or another doubt; inactive = no such curve, though single readings can be large or run the other way. Unless noted, % is scaled to controls: 0 for no effect and ±100 for the full control effect.

SMILES | PNC inhibitor | HPGD inh | ALDH1A1 inh | KDM4E inh
O=C(Cn1nc([N+](=O)[O-])nc1Br)NC(c1ccccc1)c1ccccc1 | 22 | -16% | -67% | 5%
CCOC(=O)c1ccccc1NC(=O)c1ccc2c(=O)n3c(nc2c1)CCCCC3 | 39 | -20% | ? | ?
CC1=C(\C=C/C(C)=C/C=C\C(C)=C\C(=O)O)C(C)(C)CCC1 | · | -7% | 35µM*! | -2%
CCN(CC)S(=O)(=O)c1ccc(N2CCOCC2)c(NC(=O)C23CC4CC(CC(Cl)(C4)C2)C3)c1 | 14 | -23% | ? | 0%
CC1=C(C(N)=O)C(c2cccs2)NC(=S)N1 (stereo not given) | · | · | ? | -2%
COC(=O)N/N=C/c1cc(Cl)c(OCc2ccc(F)cc2)c(OC)c1 | -87* | -13% | 8% | 6%
Cc1ccc(C2CN=NC23CCc2ccccc2C3=O)cc1 (stereo not given) | 16 | 32µM* | ? | -8%
COc1ccc(-c2[nH]ncc2CN2CCN(C3CCCCC3)C(=O)C2)cc1F | · | · | 1.4µM* | -7%
CCC(C)(C)OC | · | -8% | ? | ·
COc1ccc(CS(=O)(=O)c2nc(C)cc(C)c2S(C)(=O)=O)cc1 | · | · | 7% | 1%
Cc1nnc(NC(=O)c2ccc3c(c2)C(=O)N(CCC(C)C)C3=O)s1 | -17 | -6% | ? | 0%
C=CCc1cccc(OC)c1OCCOCCn1ccnc1 | 17 | -1% | 20µM* | -1%
CCC(C)Sc1nc2c(c(=O)[nH]c(=O)n2C)n1Cc1ccc(Cl)cc1 (stereo not given) | -17 | -7% | 8.9µM* | 7%
CN1CCCC[C@@H]1CCN1c2ccccc2Sc2ccc(S(C)=O)cc21 (stereo not given in full) | · | 3.2µM*! | -5%[20.9 µM] | -9%[25.5 µM]
CCOc1cc(NC(=S)Nc2ccccc2OC)c(OCC)cc1NC(=O)c1ccccc1C | -109* | ? | ? | -26%
COCC(=O)Nc1ccc(C(=O)Nc2ccccc2Cl)cc1 | · | · | 4% | 3%
CCc1ccc2c(Cl)c(C(=O)N/N=C/c3c[nH]c4ccccc34)sc2c1 | 90 | -9% | 13µM* | -9%
COCCNC(=O)c1ccc2c(c1)nc(C)n2-c1cc(OC)c(OC)c(OC)c1 | 62 | 14µM* | 3% | 3%
CCC(=O)NNC(=S)NC(=O)c1ccc(C)cc1 | · | · | 20µM* | 3%
Cc1ccc(S(=O)(=O)N(C)Cc2ccc(-c3nnco3)cc2)cc1 | 64 | ? | 6% | 6%
Oc1ccc(/C=N/NC(=S)N2CCOCC2)cc1 | · | · | 14µM* | ?
COc1ccc(-n2c(Cc3cccn3C)nnc2SCC(=O)Nc2cccc(NC(C)=O)c2)cc1 | -5 | -10% | ? | -6%
CC(C)C(O)(C(C)C)C(C)C | · | -9% | ? | ·
CCOC(=O)c1c(NC(=O)/C=C/C(=O)O)sc(C)c1-c1ccc(Cl)cc1 | · | · | 20µM* | 3%
CNC(=O)C1(CC(C)C)C=CCN1C(=O)c1ccccc1 (stereo not given) | · | -10% | -1% | 5%
SMILES | PNC inhibitor | HPGD inh | ALDH1A1 inh | KDM4E inh
Cc1ccc(/C=N/NC(=O)c2cccs2)o1 | -83* | -17% | -7% | 0%
Cc1ccc2[nH]cc(CCNC(=O)/C=C/c3ccco3)c2c1 | · | · | · | -5%
CCOC(=O)C1=C(c2ccccc2)OC(N)=C(C#N)C1c1ccc(Br)s1 (stereo not given) | -17 | -14% | -4% | ?
COc1ccc(B(O)O)cc1 | · | -12% | 4% | -1%
CCOc1ccc(-n2c(C)nc3cc(C(=O)NCc4ccco4)ccc32)cc1 | 65 | 8.9µM* | ? | 4%
Cc1ccc(S(=O)(=O)N/N=C2/CC(=O)CC(C)(C)C2)cc1[N+](=O)[O-] | · | · | · | 5%
Cc1cc(C)c2c3c(sc2n1)C1(CCSCC1)C(C#N)=C(N)O3 | -25 | -17% | 25µM* | ?
CCn1c2ccccc2c2cc(CN3CCN(S(C)(=O)=O)CC3)ccc21 | -1 | -9% | 2% | ?
Cc1nc2ccccn2c1C(=O)NC1CCCCC1 | -105* | ? | ? | ?
CN1CCN(C(=O)c2nc3ccc(Cl)cc3[nH]2)CC1 | · | -17% | -2% | -9%
CCn1c(SCC(=O)Nc2oc(-c3ccccc3)c(-c3ccccc3)c2C#N)nnc1-c1cc(OC)cc(OC)c1 | -7 | -18% | -6% | -7%
CCOC(=O)c1c(CN2CCOCC2)n(-c2ccccc2)c2cc(Br)c(OC)cc12 | -92* | -12% | ? | -3%
C=CCc1c(NCCO)nc(C)[nH]c1=O | · | · | ? | -8%
CC(C(=O)Nc1cccnc1)N1C(=O)C2C3C=CC(C3)C2C1=O (stereo not given) | -1 | -16% | 20µM* | -1%
O=C(NCC1CCCO1)c1ccc(COc2ccccc2Br)cc1 (stereo not given) | 20 | 4µM* | 2% | 4%
CCOC(=O)Nc1ccc(S(=O)(=O)Nc2cc(C)nc(C)n2)cc1 | 13 | -3% | -2% | -2%
CC(C)CC1(C(=O)NCC2CC2)C=CCN1C(=O)c1ccccc1 (stereo not given) | · | 18µM* | 25µM* | -11%
CCOC(=O)N1CCN(C2CC(=O)N(c3ccccc3)C2=O)CC1 (stereo not given) | -10 | -8% | -2% | 3%
O=C(Nc1ccc(O)c(C(=O)O)c1)c1ccc2c(c1)C(=O)N(CC1CCCO1)C2=O (stereo not given) | -1 | -27% | 10µM* | 2%
CCCC(=O)c1c[nH]c(C(=O)NCc2cccnc2)c1 | · | · | 28µM* | 5%
CCN(Cc1ccncc1)C(=O)c1ccccc1NS(=O)(=O)c1ccc(Br)cc1 | · | · | · | -4%
COC(=O)c1ccc(CN2[C@H](C(=O)OC)C[C@@]3(O)[C@@H](O)[C@@H](O)[C@@H](O)C[C@@H]23)cc1 | · | -6% | 1% | 2%
O=C(COc1ccc(Cl)cc1)NCc1nnc(SCC(=O)NC2CCCC2)o1 | -3 | -11% | -6% | -7%
CCc1ccc(C(=O)NCc2cccs2)s1 | ? | 18µM* | 5% | 3%
CC(C)c1ccccc1NC(=O)COC(=O)COc1ccccc1[N+](=O)[O-] | · | · | -7% | 2%
SMILES | PNC inhibitor | HPGD inh | ALDH1A1 inh | KDM4E inh
CC(=O)c1sc(NC(=O)c2c(F)cccc2F)nc1-c1ccccc1 | · | · | 11µM* | -28%
COC(=O)c1ccc(NC(=O)c2cccc(OC)c2)cc1 | 9 | 28µM* | ? | 1%
COCc1cc(CN2CCCC2)c(O)c2ncccc12 | 3 | -9% | -16% | 3.5µM*
Nc1nc2ccc(C(=O)NCCOC(=O)C3CCCCC3)cc2s1 | · | · | 10µM* | -10%
COc1ccc(CNC(=S)NC(C)CCc2ccccc2)cc1 (stereo not given) | · | · | 6.3µM* | -2%
CS(=O)(=O)Nc1cccc(-c2nc(NCc3cccnc3)c3ccccc3n2)c1 | · | -15% | 7% | 9%
Cc1cc(C)n2nc(SCC(=O)Nc3ccccc3)nc2n1 | · | · | 1% | -2%
COc1cscc1C(N)=O | · | · | 4% | 2%
CCOC(=O)C(C(C)=O)=C1SC2CS(=O)(=O)CC2S1 (stereo not given) | -127* | -11% | 10% | -8%

Screening results: PubChem, National Center for Advancing Translational Sciences (NCATS)
